# Results published in PubChem BioAssay (NCI).
# The panel holds about 79,000 compounds, 15% with a hit somewhere; the sample as a whole holds those more often. A number with no mark means an inactive call. Calls of active or inactive are those of the source. Rule as the data show it: active = growth inhibition above about 70%; inactive = the rest.
# Key:
# [1] = NCI Yeast Anticancer Drug Screen. Data for the rad52 strain (AID 147);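 also: 0% = growth of vehicle-treated control cultures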; details: S. cerevisiae rad52 mutant growth inhibition, stronger effect = higher value
# How it was run: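 The repair-mutant yeast strain was incubated with compounds, then growth was read and inhibition derived relative to vehicle.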
# [2] = NCI Yeast Anticancer Drug Screen. Data for the wt1 strain (AID 149);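 also: 0% = growth of vehicle-treated wt1 cultures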; details: S. cerevisiae wt1 strain (SPY 50644) growth inhibition, stronger effect = higher value
# How it was run: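 Each compound is tested on wt1 yeast and the loss of growth versus vehicle gives the inhibition value.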
# [3] = NCI Yeast Anticancer Drug Screen. Data for the rad50EPP+ strain (AID 151);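 also: 0% = growth of vehicle-treated control cultures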; details: S. cerevisiae rad50 mutant strain, stronger effect = higher value
# How it was run: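 Vehicle-normalised growth inhibition; rad50EPP+ yeast strain, altered in DNA damage repair, compound-treated.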
# [4] = NCI Yeast Anticancer Drug Screen. Data for the mgt1 strain (AID 153); details: S. cerevisiae mgt1 mutant growth inhibition, stronger effect = higher value
# How it was run: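 Vehicle-normalized growth inhibition is determined in mgt1 yeast, a strain selected for a defined alteration in DNA repair or cell cycle control.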
# [5] = NCI Yeast Anticancer Drug Screen. Data for the rad50 strain (AID 155);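 also: 0% = growth of vehicle-only cultures of the same strain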; details: S. cerevisiae rad50 strain growth inhibition, stronger effect = higher value
# How it was run: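 Vehicle-treated cultures provide the reference for the growth inhibition reported for compound-exposed, repair-deficient yeast.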
# [6] = NCI Yeast Anticancer Drug Screen. Data for the mec2-1 strain (AID 157); details: S. cerevisiae mec2-1 strain, stronger effect = higher value
# How it was run: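 Mutant yeast (mec2-1) grown with compound; growth inhibition relative to vehicle control reported.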
# [7] = NCI Yeast Anticancer Drug Screen. Data for the rad14 strain (AID 159);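 also: 0% = growth of vehicle-treated control cultures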; details: S. cerevisiae rad14 strain growth inhibition, stronger effect = higher value
# How it was run: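 Inhibition of growth is reported for a repair-deficient yeast mutant following compound treatment, calculated relative to cultures that received vehicle.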
# [8] = NCI Yeast Anticancer Drug Screen. Data for the sgs1 mgt1 strain (AID 161);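 also: 0% = growth of cultures given vehicle only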; details: S. cerevisiae sgs1 mgt1 strain, stronger effect = higher value
# How it was run: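 Yeast cells carrying a defined DNA-repair defect were exposed to test compounds. Growth inhibition was measured relative to vehicle-treated controls.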
# [9] = NCI Yeast Anticancer Drug Screen. Data for the CLN2oe strain (AID 163);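 also: 0% = growth of vehicle-only control cultures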; details: S. cerevisiae CLN2oe strain, stronger effect = higher value
# How it was run: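 Compounds are applied to yeast harbouring a defined cell-cycle control change; reduced growth compared with vehicle-treated controls gives the value.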
# [10] = NCI Yeast Anticancer Drug Screen. Data for the cln2 rad14 strain (AID 165);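 also: 0% = growth equal to vehicle treated cultures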; details: S. cerevisiae cln2 rad14 strain, stronger effect = higher value
# How it was run: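 Readout is yeast growth inhibition versus vehicle-treated controls, using a strain with cln2 and rad14 alterations exposed to compound.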
# [11] = NCI Yeast Anticancer Drug Screen. Data for the bub3 strain (AID 167); details: S. cerevisiae bub3 mutant strain, stronger effect = higher value
# How it was run: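 Mutant yeast screening strain plus compound; vehicle-treated cultures serve as the 0% inhibition reference.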
# [12] = NCI Yeast Anticancer Drug Screen. Data for the wt2 strain (AID 169); details: S. cerevisiae wt2 strain growth inhibition, stronger effect = higher value
# How it was run: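 Against vehicle-treated controls, the growth of yeast exposed to each compound was compared, and the inhibition was recorded.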
# [13] = NCI Yeast Anticancer Drug Screen. Data for the mlh1 strain (AID 171);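 also: 0% = growth of vehicle-treated control cultures of the same strain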; details: S. cerevisiae mlh1 strain growth inhibition, stronger effect = higher value
# How it was run: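 Measured: yeast growth. Reference: vehicle-treated controls. Organism: strain with a defined alteration affecting DNA damage repair or cell cycle control, treated with compound.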
# [14] = NCI Yeast Anticancer Drug Screen. Data for the sgs1 strain (AID 173);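 also: 0% = growth of vehicle-only control cultures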; details: S. cerevisiae sgs1 mutant, stronger effect = higher value
# How it was run: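 Each compound was added to cultures of the altered yeast strain. Growth was recorded, and inhibition was derived by comparison with vehicle controls.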
# [15] = NCI Yeast Anticancer Drug Screen. Data for the mlh1 rad18 strain (AID 175); details: S. cerevisiae mlh1 rad18 strain growth inhibition, stronger effect = higher value
# How it was run: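 Genetically defined yeast (DNA repair-deficient) exposed to compounds; growth inhibition determined relative to vehicle.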
# [16] = NCI Yeast Anticancer Drug Screen. Data for the rad18 strain (AID 177); details: S. cerevisiae rad18 mutant growth inhibition, stronger effect = higher value
# How it was run: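 Vehicle-treated cultures served as the baseline for scoring compound-induced growth inhibition in DNA-repair-mutant yeast.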
# [17] = at 5.0 µM (retest, dose inferred, filed as 0.5)
# [18] = at 50.0 µM (retest, dose inferred, filed as 5.0)
smiles,measurement,setting,value
CN(Cc1cnc2nc(N)nc(N)c2n1)c1ccc(C(=O)N[C@@H](CCC(=O)O)C(=O)O)cc1,growth inhibition,[1]; at 1.2 µM,-2%
same,growth inhibition,[1]; at 3.7 µM,-1%
same,growth inhibition,[1]; at 11.0 µM,8%
same,growth inhibition,[1]; at 33.0 µM,41%
same,growth inhibition,[1]; at 100.0 µM,85% (active)
same,growth inhibition,[2]; at 1.2 µM,-1%
same,growth inhibition,[2]; at 3.7 µM,-3%
same,growth inhibition,[2]; at 11.0 µM,-3%
same,growth inhibition,[2]; at 33.0 µM,6%
same,growth inhibition,[2]; at 100.0 µM,24%
same,growth inhibition,[3]; at 1.2 µM,-2%
same,growth inhibition,[3]; at 3.7 µM,-4%
same,growth inhibition,[3]; at 11.0 µM,-5%
same,growth inhibition,[3]; at 33.0 µM,1%
same,growth inhibition,[3]; at 100.0 µM,21%
same,growth inhibition,[4]; at 1.2 µM,-1%
same,growth inhibition,[4]; at 3.7 µM,-3%
same,growth inhibition,[4]; at 11.0 µM,-4%
same,growth inhibition,[4]; at 33.0 µM,1%
same,growth inhibition,[4]; at 100.0 µM,28%
same,growth inhibition,[5]; at 1.2 µM,-2%
same,growth inhibition,[5]; at 3.7 µM,1%
same,growth inhibition,[5]; [17],-2%
same,growth inhibition,[5]; at 11.0 µM,6%
same,growth inhibition,[5]; at 33.0 µM,38%
same,growth inhibition,[5]; [18],82% (active)
same,growth inhibition,[5]; at 50.0 µM,88.6% (active)
same,growth inhibition,[5]; at 100.0 µM,85% (active)
same,growth inhibition,[6]; at 1.2 µM,1%
same,growth inhibition,[6]; at 3.7 µM,2%
same,growth inhibition,[6]; [17],14%
same,growth inhibition,[6]; at 11.0 µM,17%
same,growth inhibition,[6]; at 33.0 µM,88% (active)
same,growth inhibition,[6]; [18],94% (active)
same,growth inhibition,[6]; at 50.0 µM,97.9% (active)
same,growth inhibition,[6]; at 100.0 µM,96% (active)
same,growth inhibition,[7]; at 1.2 µM,-1%
same,growth inhibition,[7]; at 3.7 µM,-5%
same,growth inhibition,[7]; at 11.0 µM,-7%
same,growth inhibition,[7]; at 33.0 µM,14%
same,growth inhibition,[7]; at 100.0 µM,72% (active)
same,growth inhibition,[8]; [17],-3%
same,growth inhibition,[8]; [18],64%
same,growth inhibition,[8]; at 50.0 µM,82.5% (active)
same,growth inhibition,[9]; at 1.2 µM,0%
same,growth inhibition,[9]; at 3.7 µM,0%
same,growth inhibition,[9]; at 11.0 µM,-7%
same,growth inhibition,[9]; at 33.0 µM,-16%
same,growth inhibition,[9]; at 100.0 µM,20%
same,growth inhibition,[10]; [17],-1%
same,growth inhibition,[10]; [18],22%
same,growth inhibition,[10]; at 50.0 µM,-6.4%
same,growth inhibition,[11]; at 1.2 µM,2%
same,growth inhibition,[11]; at 3.7 µM,-1%
same,growth inhibition,[11]; [17],-7%
same,growth inhibition,[11]; at 11.0 µM,-7%
same,growth inhibition,[11]; at 33.0 µM,-4%
same,growth inhibition,[11]; [18],63%
same,growth inhibition,[11]; at 50.0 µM,90.5% (active)
same,growth inhibition,[11]; at 100.0 µM,40%
same,growth inhibition,[12]; at 1.2 µM,-3%
same,growth inhibition,[12]; at 3.7 µM,-4%
same,growth inhibition,[12]; at 11.0 µM,-4%
same,growth inhibition,[12]; at 33.0 µM,12%
same,growth inhibition,[12]; at 100.0 µM,47%
same,growth inhibition,[13]; at 1.2 µM,-1%
same,growth inhibition,[13]; at 3.7 µM,-4%
same,growth inhibition,[13]; at 11.0 µM,-5%
same,growth inhibition,[13]; at 33.0 µM,7%
same,growth inhibition,[13]; at 100.0 µM,35%
same,growth inhibition,[14]; at 1.2 µM,-2%
same,growth inhibition,[14]; at 3.7 µM,-3%
same,growth inhibition,[14]; at 11.0 µM,3%
same,growth inhibition,[14]; at 33.0 µM,27%
same,growth inhibition,[14]; at 100.0 µM,63%
same,growth inhibition,[15]; [17],-2%
same,growth inhibition,[15]; [18],58%
same,growth inhibition,[15]; at 50.0 µM,87.8% (active)
same,growth inhibition,[16]; at 1.2 µM,-2%
same,growth inhibition,[16]; at 3.7 µM,0%
same,growth inhibition,[16]; at 11.0 µM,4%
same,growth inhibition,[16]; at 33.0 µM,30%
same,growth inhibition,[16]; at 100.0 µM,80% (active)
CO[C@H]1C[C@](C)(O)Cc2cc3c(c(O)c21)C(=O)c1c(O)cc2c(c1C3=O)O[C@@H]1O[C@@]2(C)[C@H](O)[C@@H](N(C)C)[C@@H]1O,growth inhibition,[1]; at 1.2 µM,-22%
same,growth inhibition,[1]; at 3.7 µM,-13%
same,growth inhibition,[1]; at 11.0 µM,5%
same,growth inhibition,[1]; at 33.0 µM,60%
same,growth inhibition,[1]; at 100.0 µM,87% (active)
same,growth inhibition,[2]; at 1.2 µM,-38%
same,growth inhibition,[2]; at 3.7 µM,-38%
same,growth inhibition,[2]; at 11.0 µM,-39%
same,growth inhibition,[2]; at 33.0 µM,-44%
same,growth inhibition,[2]; at 100.0 µM,-37%
same,growth inhibition,[3]; at 1.2 µM,-28%
same,growth inhibition,[3]; at 3.7 µM,-5%
same,growth inhibition,[3]; at 11.0 µM,-9%
same,growth inhibition,[3]; at 33.0 µM,-12%
same,growth inhibition,[3]; at 100.0 µM,33%
same,growth inhibition,[4]; at 1.2 µM,-28%
same,growth inhibition,[4]; at 3.7 µM,-23%
same,growth inhibition,[4]; at 11.0 µM,-19%
same,growth inhibition,[4]; at 33.0 µM,-22%
same,growth inhibition,[4]; at 100.0 µM,-32%
same,growth inhibition,[5]; at 1.2 µM,-44%
same,growth inhibition,[5]; at 3.7 µM,-7%
same,growth inhibition,[5]; [17],-11%
same,growth inhibition,[5]; at 11.0 µM,17%
same,growth inhibition,[5]; at 33.0 µM,72% (active)
same,growth inhibition,[5]; [18],75% (active)
same,growth inhibition,[5]; at 50.0 µM,20.9%
same,growth inhibition,[5]; at 100.0 µM,85% (active)
same,growth inhibition,[6]; at 1.2 µM,-19%
same,growth inhibition,[6]; at 3.7 µM,-7%
same,growth inhibition,[6]; [17],-3%
same,growth inhibition,[6]; at 11.0 µM,-21%
same,growth inhibition,[6]; at 33.0 µM,-4%
same,growth inhibition,[6]; [18],-11%
same,growth inhibition,[6]; at 50.0 µM,-11.2%
same,growth inhibition,[6]; at 100.0 µM,-6%
same,growth inhibition,[7]; at 1.2 µM,-32%
same,growth inhibition,[7]; at 3.7 µM,-44%
same,growth inhibition,[7]; at 11.0 µM,-63%
same,growth inhibition,[7]; at 33.0 µM,-53%
same,growth inhibition,[7]; at 100.0 µM,-51%
same,growth inhibition,[8]; [17],-16%
same,growth inhibition,[8]; [18],-1%
same,growth inhibition,[8]; at 50.0 µM,14.3%
same,growth inhibition,[9]; at 1.2 µM,-11%
same,growth inhibition,[9]; at 3.7 µM,-29%
same,growth inhibition,[9]; at 11.0 µM,-8%
same,growth inhibition,[9]; at 33.0 µM,-14%
same,growth inhibition,[9]; at 100.0 µM,-33%
same,growth inhibition,[10]; [17],25%
same,growth inhibition,[10]; [18],31%
same,growth inhibition,[10]; at 50.0 µM,21.9%
same,growth inhibition,[11]; at 1.2 µM,-15%
same,growth inhibition,[11]; at 3.7 µM,-11%
same,growth inhibition,[11]; [17],-2%
same,growth inhibition,[11]; at 11.0 µM,-30%
same,growth inhibition,[11]; at 33.0 µM,-31%
same,growth inhibition,[11]; [18],15%
same,growth inhibition,[11]; at 50.0 µM,-10.6%
same,growth inhibition,[11]; at 100.0 µM,-20%
same,growth inhibition,[12]; at 1.2 µM,-19%
same,growth inhibition,[12]; at 3.7 µM,-21%
same,growth inhibition,[12]; at 11.0 µM,-26%
same,growth inhibition,[12]; at 33.0 µM,-19%
same,growth inhibition,[12]; at 100.0 µM,-12%
same,growth inhibition,[13]; at 1.2 µM,-42%
same,growth inhibition,[13]; at 3.7 µM,-38%
same,growth inhibition,[13]; at 11.0 µM,-14%
same,growth inhibition,[13]; at 33.0 µM,-36%
same,growth inhibition,[13]; at 100.0 µM,-22%
same,growth inhibition,[14]; at 1.2 µM,-28%
same,growth inhibition,[14]; at 3.7 µM,-28%
same,growth inhibition,[14]; at 11.0 µM,-24%
same,growth inhibition,[14]; at 33.0 µM,-7%
same,growth inhibition,[14]; at 100.0 µM,2%
same,growth inhibition,[15]; [17],-19%
same,growth inhibition,[15]; [18],0%
same,growth inhibition,[15]; at 50.0 µM,73.2% (active)
same,growth inhibition,[16]; at 1.2 µM,-27%
same,growth inhibition,[16]; at 3.7 µM,-27%
same,growth inhibition,[16]; at 11.0 µM,-29%
same,growth inhibition,[16]; at 33.0 µM,-27%
same,growth inhibition,[16]; at 100.0 µM,-18%
